For 12 compounds, outcome and Potency results are on record in PubChem BioAssay (NCATS).

Inconclusive results are not listed. The source made the active and inactive calls. Unless noted, calls come from the whole dose curve; as a rule, active = well fitted curve in the direction sought with a large enough effect; inconclusive = small, poorly fitted or top-dose-only effect, or another doubt; inactive = no such curve, though single readings can be large; an effect the other way counts as inactive or inconclusive.

Experiment [1] addresses Protein phosphatase 1D (Homo sapiens) (UniProt O15297). Put plainly: Rhodamine-PBP qHTS Assay for Modulators of WT P53-Induced Phosphatase 1 (WIP1) (AID 1347425). The essentials:
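Read-out: Rhodamine-PBP fluorescence (ex 525/em 598 nm) for released Pi, read each minute for 11 min after adding 10 uM VEPPL-pS-QETFS; signal taken as f1 minus pre-substrate f0. Enzyme 5 nM WIP1 with 1 hr room-temperature compound preincubation.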

The nature of experiment [2]: Validation qHTS assay for inhibitors of Activation Induced Cytidine Deaminase (AID): UDG Counterscreen signal (AID 1347427). In a few lines:
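Counterscreen read of UDG activity (2 U/mL, 4/3x) in the FRET deamination format with AID (1 uM, 4/3x), DJC20/DJC23 substrates (250 nM, 4x), 4 h at room temperature. NaOH stop, fluorescence at 560 ex/665 em.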

Experiment [3] addresses Single-stranded DNA cytosine deaminase (Homo sapiens) (UniProt Q9GZX7). The experiment can be described thus: Validation qHTS assay for inhibitors of Activation Induced Cytidine Deaminase (AID): AID signal (AID 1347429). The essentials: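 Fluorescence at 540 nm excitation and 590 nm emission reports ssDNA cytosine deamination by AID, with UDG in the same well. Compound-treated reactions ran 4 hr at room temperature with DJC20/DJC23 substrate, followed by 30 min NaOH treatment.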
A general note: qHTS replaces the single test concentration by a dilution series.

A short description of experiment [4]: Primary qHTS for inhibitors of La Crosse Virus (LACV) - induced cell death in SH-SY5Y cells (AID 1508616).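 Note: top concentration of the series differs between compounds; higher means more rescue of cells from virus-induced death.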 The essentials:
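Protection against LACV-induced cell death is scored in SH-SY5Y cells exposed to compounds and virus (0.01 MOI) for 6 days. Data normalized to virus-infected DMSO wells and virus-free DMSO wells.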

In experiment [5] the target is Calcium and integrin-binding protein 1 (Homo sapiens) (UniProt Q99828). Put plainly: Validation qHTS for Identification of Calcium Integrin Binding protein 1 (CIB1) Competitor (AID 1508618). Note: potency is the fitted concentration of half-maximal effect. In a few lines: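 CIB1-GST (1 uM final) in 5 mM HEPES pH 7.4, 125 mM NaCl, 5 mM CaCl2, 0.01% Tween20 was preincubated 15 min at room temperature with compound (up to 114 uM), then FITC-alphaIIb peptide (100 nM) added for 15 min; fluorescence polarization read.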

For experiment [6] the target is unchanged. Put plainly: Primary qHTS for Identification of Calcium Integrin Binding Protein 1 (CIB1) Competitor (AID 1508620).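 Note: GST tagged CIB1 binding a fluorescein labelled alphaIIb integrin peptide tracer; top concentration of the series differs between compounds.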 In a few lines: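 CIB1-GST (1 uM final) and compound incubated 15 min at room temperature before adding FITC-alphaIIb peptide tracer (100 nM final). Competition for binding read by fluorescence polarization (ex 480, em 540) after another 15 min at room temperature.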

A short description of experiment [7]: Primary qHTS for small molecule stabilizers of the endoplasmic reticulum resident proteome: Secreted ER Calcium Modulated Protein (SERCaMP) assay (AID 1508630). The essentials: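 GLuc-SERCaMP-expressing SH-SY5Y cells, pretreated 16 h with compound, are challenged with thapsigargin to empty ER calcium stores; after 4 h, coelenterazine is added directly to the medium and luminescence is imaged.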

Experiment [8] in a line: A High-Content qHTS Against Drug Library for the Identification of Small Molecules that Inhibit DYT1 Early Onset Primary Dystonia-Associated Cell Pathology (AID 1645839; calls by dose curve; note: series mostly up to about 46 µM). In a few lines:
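In this high-content image screen, delE TorsinA mislocalization in inducible Flp-In 293 cells is scored as %pathology, with cell count serving as the counterscreen. Compound exposure lasts 48 h under tetracycline induction in reduced-serum medium.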

For experiment [9], the target named is Cytochrome P450 2D6 (Homo sapiens) (UniProt P10635). Put plainly: Cytochrome P450 family 2 subfamily D member 6 (CYP2D6) small molecule antagonists: luciferase biochemical (cell-free) qHTS assay (AID 1645840; active = well fitted curve in the direction sought with a large enough effect in the repeat runs; an effect the other way counts as inactive or inconclusive; note: nearly all actives have a fitted effect of over 55% in size; note: potency is the fitted concentration of half-maximal effect). The essentials:
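P450-Glo luminescent screen: recombinant CYP2D6 enzyme–proluciferin substrate mix preincubated with compound 10 min at room temperature, then NADPH regeneration added for 1 h at room temperature. Detection reagent added for 20 min; luciferin light read as relative luminescence units.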

A short description of experiment [10]: Counterscreen qHTS for small molecule stabilizers of the endoplasmic reticulum resident proteome: GLuc-NoTag assay (AID 1508627). Note: potency is the fitted concentration of half-maximal effect. In a few lines:
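Luminescence of Gaussia luciferase secreted into the medium (coelenterazine, 0.07x final, unlysed cells) was the read-out. Human SH-SY5Y neuroblastoma cells constitutively secreting untagged GLuc received compound for 19 h, then 100 nM thapsigargin for 4 h.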

A short description of experiment [11]: Primary qHTS for inhibitors of SARS-S pseudo-typed particle cell entry (AID 1479145; calls by dose curve; note: series mostly up to about 57 µM; nearly all actives have a fitted effect of over 45% in size).
Experiment [12] can be described thus: Primary qHTS for Huh7 cytotoxicity: counterscreen for inhibitors of MERS-S pseudotyped particle cell entry (AID 1479147; calls by dose curve).
Experiment [13] can be described thus: Primary qHTS for inhibitors of MERS-S pseudo-typed particle cell entry (AID 1479149; calls by dose curve; note: nearly all actives have a fitted effect of over 60% in size).
Experiment [14] in a line: Primary qHTS for Vero E6 cytotoxicity: counterscreen for inhibitors of SARS-S pseudo-typed particle cell entry (AID 1479150; calls by dose curve).
Experiment [15] deals with Calcium and integrin-binding protein 1 (Homo sapiens) (UniProt Q99828). Put plainly: Confirmatory qHTS for Identification of Calcium Integrin Binding Protein 1 (CIB1) Competitor (AID 1508617). Note: nearly all actives have a fitted effect of over 65% in size. In a few lines:
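Fluorescence polarization competition: CIB1-GST (1 uM final) in 5 mM HEPES pH 7.4, 125 mM NaCl, 5 mM CaCl2, 0.01% Tween20 preincubated 15 min RT with compound (up to 114 uM), then FITC-alphaIIb peptide (100 nM) added, 15 min RT.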

Experiment [16] deals with Cytochrome P450 3A4 (Homo sapiens) (UniProt P08684). The experiment can be described thus: Cytochrome P450 family 3 subfamily A member 4 (CYP3A4) small molecule antagonists: luciferase qHTS assay (AID 1645841; active = well fitted curve in the direction sought with a large enough effect in the repeat runs; an effect the other way counts as inactive or inconclusive; note: nearly all actives have a fitted effect of over 45% in size). In a few lines: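 Luminescent CYP3A4 activity readout: compounds plus enzyme-substrate mix 10 min at room temperature, reaction started with NADPH regenerating system for 1 h, stopped with detection reagent, read after 20 min. Ketoconazole served as control.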
Chain of Cytochrome P450 3A4 (Homo sapiens) (P08684 whole entry, looked up): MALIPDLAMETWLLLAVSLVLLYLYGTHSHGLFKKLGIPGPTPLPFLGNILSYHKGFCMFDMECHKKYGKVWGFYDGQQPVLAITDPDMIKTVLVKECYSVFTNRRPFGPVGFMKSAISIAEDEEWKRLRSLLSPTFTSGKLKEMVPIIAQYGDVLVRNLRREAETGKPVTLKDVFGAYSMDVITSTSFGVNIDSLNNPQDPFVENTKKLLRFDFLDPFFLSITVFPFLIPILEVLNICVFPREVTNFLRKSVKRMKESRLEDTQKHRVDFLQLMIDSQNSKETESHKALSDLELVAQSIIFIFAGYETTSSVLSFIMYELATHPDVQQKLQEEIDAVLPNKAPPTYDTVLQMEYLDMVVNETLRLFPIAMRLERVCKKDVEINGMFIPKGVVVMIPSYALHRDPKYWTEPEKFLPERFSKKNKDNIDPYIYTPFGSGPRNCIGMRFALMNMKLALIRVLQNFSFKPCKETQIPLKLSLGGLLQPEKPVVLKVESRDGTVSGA

Chain of Protein phosphatase 1D (Homo sapiens) (O15297 whole entry, looked up): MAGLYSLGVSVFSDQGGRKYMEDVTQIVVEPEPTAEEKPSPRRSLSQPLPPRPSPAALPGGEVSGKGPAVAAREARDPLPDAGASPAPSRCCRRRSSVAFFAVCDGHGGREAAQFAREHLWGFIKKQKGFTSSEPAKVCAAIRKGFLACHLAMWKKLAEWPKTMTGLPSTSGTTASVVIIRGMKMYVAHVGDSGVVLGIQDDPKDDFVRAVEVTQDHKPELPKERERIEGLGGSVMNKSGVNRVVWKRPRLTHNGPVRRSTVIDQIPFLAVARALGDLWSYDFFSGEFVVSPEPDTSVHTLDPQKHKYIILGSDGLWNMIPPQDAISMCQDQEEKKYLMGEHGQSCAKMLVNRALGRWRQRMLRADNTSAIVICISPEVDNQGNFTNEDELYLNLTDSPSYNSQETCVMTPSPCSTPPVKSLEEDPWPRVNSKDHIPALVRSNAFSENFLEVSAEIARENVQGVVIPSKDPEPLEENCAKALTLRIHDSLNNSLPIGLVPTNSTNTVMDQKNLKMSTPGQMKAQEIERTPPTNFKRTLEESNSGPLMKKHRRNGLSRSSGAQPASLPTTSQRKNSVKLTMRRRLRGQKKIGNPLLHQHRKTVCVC
Chain of Cytochrome P450 2D6 (Homo sapiens) (P10635 whole entry, looked up): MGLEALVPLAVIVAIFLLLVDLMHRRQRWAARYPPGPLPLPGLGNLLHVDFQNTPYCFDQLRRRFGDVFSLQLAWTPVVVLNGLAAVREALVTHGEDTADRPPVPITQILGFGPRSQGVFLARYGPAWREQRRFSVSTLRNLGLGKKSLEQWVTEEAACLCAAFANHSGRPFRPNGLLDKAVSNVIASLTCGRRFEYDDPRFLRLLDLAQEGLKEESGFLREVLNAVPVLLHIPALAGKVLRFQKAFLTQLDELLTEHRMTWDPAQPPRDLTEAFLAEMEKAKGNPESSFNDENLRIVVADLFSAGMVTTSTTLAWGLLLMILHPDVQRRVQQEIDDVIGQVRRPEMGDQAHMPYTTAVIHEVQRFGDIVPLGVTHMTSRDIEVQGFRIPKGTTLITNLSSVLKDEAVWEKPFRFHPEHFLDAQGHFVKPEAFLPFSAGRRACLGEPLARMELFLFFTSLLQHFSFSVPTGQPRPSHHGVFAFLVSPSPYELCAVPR
Chain of Single-stranded DNA cytosine deaminase (Homo sapiens) (Q9GZX7 whole entry, looked up): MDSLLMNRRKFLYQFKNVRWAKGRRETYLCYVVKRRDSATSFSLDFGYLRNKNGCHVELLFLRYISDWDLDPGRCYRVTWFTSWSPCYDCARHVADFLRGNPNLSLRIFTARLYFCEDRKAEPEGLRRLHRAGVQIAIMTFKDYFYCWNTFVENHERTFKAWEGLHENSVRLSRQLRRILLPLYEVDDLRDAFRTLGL
Chain of Calcium and integrin-binding protein 1 (Homo sapiens) (Q99828 whole entry, looked up): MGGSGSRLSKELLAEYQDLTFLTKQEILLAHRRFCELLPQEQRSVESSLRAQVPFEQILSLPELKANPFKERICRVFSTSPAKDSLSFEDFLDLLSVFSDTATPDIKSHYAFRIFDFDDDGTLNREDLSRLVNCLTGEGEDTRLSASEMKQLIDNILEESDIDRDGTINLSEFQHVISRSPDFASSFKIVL

Consider `CCCN1CCC[C@@H]2Cc3[nH]ncc3C[C@H]21`, for which the result in experiment [1], in experiment [2], in experiment [3] and in experiment [7] was inactive. In addition, the Potency result in [4], in experiment [5], in experiment [6], in experiment [8] and in experiment [9] was “inactive” throughout.

Take `Fc1ccc(C(OCCN2CCN(CCCc3ccccc3)CC2)c2ccc(F)cc2)cc1`: the compound was called inactive in [1], in experiment [2], in experiment [3] and in [7]. Moreover, the Potency result in [4], in [5] and in experiment [6] was “inactive” each time. Besides, the Potency in experiment [10] is 44.7 µM (active).

For `Nc1ccncc1`, the call in [1], in [2], in [3] and in experiment [7] was inactive. Moreover, the Potency entry in experiment [11], in experiment [12], in experiment [13], in experiment [14], in experiment [4] and in [5] was “inactive” in each case. Besides, the Potency entry in [6] and in [8] was “inactive” throughout.

With `CC(=O)[C@H]1CC[C@H]2[C@@H]3CC[C@H]4C[C@H](O)CC[C@]4(C)[C@H]3C(=O)C[C@]12C`, the compound was classed as inactive in experiment [1], in experiment [2], in experiment [3] and in experiment [7]. The Potency result in [4], in experiment [5], in [6] and in experiment [8] was “inactive” in each case.

As to `CC(=O)[C@H]1CC[C@H]2[C@@H]3CC[C@H]4C[C@](C)(O)CC[C@]4(C)[C@H]3CC[C@]12C`, the outcome in [1], in experiment [2], in experiment [3] and in [7] was inactive. Moreover, the Potency result in [4], in experiment [5], in experiment [6] and in experiment [8] was “inactive” each time.

For `CN1C[C@H](CNC(=O)OCc2ccccc2)C[C@@H]2c3cccc4c3c(cn4C)C[C@H]21`, the compound was classed as inactive in [1], in experiment [2], in [3], in [15] and in [16]. The Potency result in [4] was “inactive”. Further, the Potency in experiment [5] is 44.7 µM (active).

Consider `CCCN1CCC[C@@H]2Cc3nc(N)ncc3C[C@H]21`, for which the result in [1], in experiment [2], in experiment [3] and in experiment [7] was inactive. The Potency entry in [5], in experiment [6] and in experiment [8] was “inactive” throughout. In addition, the Potency in experiment [9] is 9.77 µM (active).

On to `CCC1(C2=NCCN2)Cc2ccccc2O1` (configuration not stated), for which the compound was called inactive in experiment [1], in [2], in experiment [3] and in [7]. The Potency result in experiment [4], in experiment [5], in [6] and in experiment [8] was “inactive” throughout.

In the case of `CNCC(O)c1ccc(O)cc1` (configuration not stated), the call in [1], in experiment [2], in [3] and in [7] was inactive. Moreover, the Potency result in [4], in experiment [5], in [6], in experiment [8] and in experiment [9] was “inactive” throughout.

In the case of `NN=C(N)N`, the compound was called inactive in [1], in experiment [2], in experiment [3] and in experiment [7]. Moreover, the Potency result in experiment [4], in experiment [5], in experiment [6], in experiment [8] and in [9] was “inactive” each time.

For the compound `NCC(O)c1ccc(O)cc1` (configuration not stated), the call in experiment [1], in experiment [2], in [3] and in experiment [7] was inactive. Also, the Potency result in experiment [11], in [12], in [13], in experiment [14], in experiment [4] and in experiment [5] was “inactive” each time. The Potency result in experiment [6] and in experiment [8] was “inactive” throughout.

Take `O=C1CC[C@@]2(O)[C@H]3Cc4ccc(O)c5c4[C@@]2(CCN3CC2CC2)[C@H]1O5`: the outcome in experiment [1] and in experiment [7] was inactive. Also, the Potency entry in experiment [11], in experiment [12], in experiment [13], in [14], in experiment [4] and in [6] was “inactive” in each case. Further, the Potency result in experiment [8] is “inactive”.
